# Screens as filed in PubChem BioAssay.
# Compounds with a hit are over-represented: about 6.7% of the library has one in this group of screens.
# T cruzi growth-1: inhibitors of T. cruzi proliferation. T. cruzi beta-gal in NIH3T3, GalScreen luminescence, 90 h. inhibition, % at 8.34 µM. hit rate 5.9% among 77,000;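 active means mean inhibition above about 93%, with at least 55% of replicates each passing it, limit read from the data, passing the limit was not always enough; inconclusive means only one of those two conditions holds; inactive means neither condition holds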
# Pf Dd2 inh: P. falciparum Dd2 growth inhibition | SYBR Green, 72 h; stronger effect = lower value | activity change, % at 10 µM | hit rate 2.3% among 94,000 | AID 1159554; in the data active means activity change below about -80%; inconclusive means no clear call, values can overlap the other calls
# C diff HTS: inhibitors of Clostridium difficile growth. Clostridium difficile clinical isolate growth, OD600, 24 h; stronger effect = lower value. growth activity, negative = inhibition, % at 16 µg/mL (by protocol). hit rate 0.25% among 86,000. AID 1259249;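 active means mean growth activity at or below -80% and every replicate also at or below -80%; inconclusive means mean at or below -80% but some replicate above -80%; inactive means mean growth activity above -80%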;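 further: 0% = DMSO wells and -100% = levofloxacin 16 µg/mL wells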
# T cruzi growth-2: blocks T. cruzi growth in NIH3T3 host cells | shares compounds with T cruzi growth-1 | T. cruzi beta-gal in NIH3T3, GalScreen luminescence, 90 h | inhibition, % at 8.35 µM | hit rate 72% among 5,600;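 active means mean replicate inhibition above about 95% and at least 55% of replicates individually reaching it, limit read from the data; inconclusive means only one of the two criteria is met; inactive means neither criterion is met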
# T cruzi growth-3: blocks T. cruzi growth in NIH3T3 host cells. shares compounds with T cruzi growth-1. T. cruzi beta-gal in NIH3T3, GalScreen luminescence, 90 h. inhibition, % at 2.09 µM. hit rate 21% among 5,600. AID 651740;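 active means mean inhibition above about 95%, with at least 55% of replicates also reaching it, limit read from the data; inconclusive means meets just one of the two conditions; inactive means meets neither condition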;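 further: plate controls were neutral control median for no effect and positive control median for full effect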
# 3T3 cytotox: kills mouse NIH/3T3 fibroblasts; NIH/3T3 viability, CellTiter-Glo ATP luminescence, 90 h; hit rate 14% among 5,600; AID 651742; cytotoxicity (signal decrease), % at 8.35 µM; shares compounds with T cruzi growth-1;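 active means mean signal decrease across replicates above about 35% based on untreated-well scatter, with enough replicates individually passing, limit read from the data; inconclusive means no rule stated though some were filed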;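 further: 0% = median of neutral control wells and 100% = median of positive control wells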
# 3T3 cytotox 2: kills mouse NIH/3T3 fibroblasts | shares compounds with T cruzi growth-1 | NIH/3T3 viability, CellTiter-Glo ATP luminescence, 90 h | inhibition, % at 24.9 µM | hit rate 56% among 5,600;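 active means mean loss of cell viability signal at or above a set limit, and enough replicates individually reaching it; inconclusive means meets only the mean limit or only the replicate share; inactive means meets neither condition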;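 further: 0% = median of neutral control wells and 100% = median of positive control wells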
# Active calls of the source: *; ? = inconclusive; . = not tested or not shown.
SMILES,T cruzi growth-1,Pf Dd2 inh,C diff HTS,T cruzi growth-2,T cruzi growth-3,3T3 cytotox,3T3 cytotox 2
OC[C@H]1[C@@H](c2ccc(C#CC3(O)CCCC3)cc2)[C@@H]2CN(Cc3cccnc3)CCCCN12,114*,-21,-5,73,3,4,?
COc1ccccc1-c1cnc2c(c1)C(=O)N([C@H](C)CO)C[C@@H](C)[C@@H](CN(C)C(=O)c1cccnc1)O2,.,-66,-2,.,.,.,.
COc1cccc(NC(=O)N2CC(=O)N3[C@@H](CO)[C@@H](c4ccc(C#CC5CCCC5)cc4)[C@@H]3C2)c1,.,-20,-1,.,.,.,.
C[C@@H]1CCCCO[C@H](CN(C)Cc2ccc3c(c2)OCO3)[C@H](C)CN([C@H](C)CO)C(=O)c2cc(NC(=O)Nc3cccc4ccccc34)ccc2O1,136*,-84*,22,107*,118*,?,94*
N#C[C@@H]1[C@H](c2ccc(C3=CCCCC3)cc2)[C@H](CO)N1S(=O)(=O)c1cccc(F)c1,103*,11,7,102*,43,14,79*
COc1cccc(C#Cc2cnc3c(c2)C(=O)N([C@@H](C)CO)C[C@H](C)[C@@H](CN(C)C(=O)C2CCCCC2)O3)c1,117*,-86*,24,107*,63,-11,29
C[C@@H]1CCCCO[C@@H](CN(C)Cc2ccc(Cl)c(Cl)c2)[C@H](C)CN([C@H](C)CO)C(=O)c2cc(N(C)C)ccc2O1,99*,-74,.,106*,79,-1,103*
CCc1cnc(N2[C@H](CO)[C@@H](c3ccc(-c4cccc(F)c4)cc3)[C@@H]2C#N)s1,85,3,18,.,.,.,.
CN(C)C(=O)c1ccc(-c2ccc([C@H]3[C@@H](CO)N4CCCCN(C(=O)C5CC5)C[C@@H]34)cc2)cc1,66,-23,5,.,.,.,.
C[C@@H]1CN([C@H](C)CO)S(=O)(=O)c2ccc(C#Cc3ccccc3)cc2O[C@H]1CN(C)C(=O)Nc1ccccc1,122*,-70,-48,109*,85,37*,50*
C[C@H](CO)N1C[C@H](C)[C@@H](CN(C)S(=O)(=O)c2ccc(F)cc2)OCCCC[C@H](C)Oc2ccc(NC(=O)Nc3cccc4ccccc34)cc2C1=O,85,-40,-1,.,.,.,.
O=C(NC1CCC1)[C@@H]1[C@@H](CO)[C@@H]2Cn3c(ccc(-c4ccc(F)cc4)c3=O)[C@H]1N2,10,.,0,.,.,.,.
Cc1ccccc1S(=O)(=O)N1CC[C@@H]2[C@H]1c1cc(-c3ccc(F)cc3)ccc1N[C@@H]2CO,39,-4,8,.,.,.,.
O=C(C[C@H]1C[C@@H]2c3cc(NC(=O)CC4CC4)ccc3O[C@@H]2[C@@H](CO)O1)NCc1ccc(-c2ccccc2)cc1,41,-5,-5,.,.,.,.
CCCC#Cc1ccc([C@H]2[C@@H](C#N)N(C(=O)C3CCOCC3)[C@H]2CO)cc1,92,-33,6,.,.,.,.
CO[C@@H]1CN(C)C(=O)c2cc(NC(=O)Nc3ccc4c(c3)OCO4)ccc2OC[C@H](C)NC[C@@H]1C,.,6,.,.,.,.,.
COc1ccc(NC(=O)N(C)C[C@H]2Oc3c(NS(=O)(=O)c4cccs4)cccc3C(=O)N([C@@H](C)CO)C[C@H]2C)cc1,-47,-73,3,.,.,.,.
Cc1cccc(-c2ccc([C@H]3[C@@H](CO)N4CCCCN(S(=O)(=O)c5cccc(C)c5)C[C@@H]34)cc2)c1,73,-43,8,.,.,.,.
CC(=O)N1[C@H](CNC(=O)CN2CCOCC2)[C@@H](c2ccccc2)[C@@H]1CO,46,-44,4,.,.,.,.
O=S(=O)(c1ccccc1F)N1CCCCN2[C@@H](CO)[C@@H](c3ccc(-c4ccncc4)cc3)[C@@H]2C1,?,-12,-7,107*,35,30,27*
C[C@H](CO)N1C[C@H](C)[C@@H](CN(C)S(=O)(=O)c2ccc(F)cc2)OCc2ccccc2-c2c(n(C)c3ccccc23)C1=O,0,-23,.,.,.,.,.
CC(C)NC(=O)N1[C@@H](C#N)[C@@H](c2ccc(C#CC3CCCCC3)cc2)[C@@H]1CO,63,-8,-14,.,.,.,.
Cc1noc(C)c1S(=O)(=O)N(C)C[C@@H]1Oc2c(cccc2N(C)C)C(=O)N([C@H](C)CO)C[C@H]1C,9,-12,0,.,.,.,.
Cn1cnc(CCNC(=O)C[C@H]2CC[C@@H]3[C@H](COC[C@H](O)CN3C(=O)Nc3ccc(C(F)(F)F)cc3)O2)c1,?,-22,24,84,-7,6,2
CCCC#Cc1ccc2c(c1)O[C@@H](CN(C)C(=O)C1CCC1)[C@@H](C)CN([C@H](C)CO)S2(=O)=O,104*,-31,5,110*,57,2,34*
SMILES,T cruzi growth-1,Pf Dd2 inh,C diff HTS,T cruzi growth-2,T cruzi growth-3,3T3 cytotox,3T3 cytotox 2
Cc1ccc(-c2cnc3c(c2)C(=O)N([C@@H](C)CO)C[C@@H](C)[C@H](CN(C)CC2CCCCC2)O3)cc1,110*,-66,1,95*,40,9,104*
C[C@@H]1CN([C@H](C)CO)S(=O)(=O)c2ccc(C#CCN(C)C)cc2O[C@@H]1CN(C)Cc1ccccn1,75,-18,-5,.,.,.,.
O=C(CC1CC1)N1CC(=O)N2[C@H](CO)[C@@H](c3ccc(/C=C/c4ccccc4)cc3)[C@H]2C1,.,-9,3,.,.,.,.
Cc1cc(C(=O)Nc2ccc3c(c2)C(=O)N(C)[C@@H]2CC[C@H](CC(=O)NCc4ccc(-c5ccccc5)cc4)O[C@@H]2CO3)no1,103*,.,-10,?,?,78*,75*
COc1cccc(S(=O)(=O)N(C)C[C@H]2Oc3cc(C#CCN(C)C)ccc3S(=O)(=O)N([C@@H](C)CO)C[C@@H]2C)c1,108*,-56,-5,114*,67,-2,5
COc1ccccc1C#Cc1ccc2c(c1)[C@@H]1[C@@H](CCN1C(=O)c1ccc(F)cc1)[C@@H](CO)N2,79,7,37,.,.,.,.
Cc1cccc(S(=O)(=O)N2CCCCN3[C@H](C2)[C@H](c2ccc(C#C[C@H](C)O)cc2)[C@@H]3CO)c1,110*,-17,16,110*,63,41*,14
Cc1ccc(-c2ccc3c(c2)O[C@H](CN(C)C(=O)NC(C)C)[C@@H](C)CN([C@@H](C)CO)S3(=O)=O)cc1,27,-12,-8,.,.,.,.
C[C@@H]1CN([C@@H](C)CO)S(=O)(=O)c2ccc(C3=CCCC3)cc2O[C@@H]1CN(C)C(=O)Nc1ccc2c(c1)OCO2,81,-22,0,.,.,.,.
CCCNC(=O)Nc1ccc2c(c1)C(=O)N(C)C[C@H](OC)[C@@H](C)CN(C(=O)C1CCOCC1)[C@H](C)CO2,-18,-79,.,.,.,.,.
C[C@H]1CN([C@@H](C)CO)C(=O)c2cccc(NC(=O)c3nc4ccccc4s3)c2O[C@@H]1CN(C)Cc1ccc(C(F)(F)F)cc1,94,-45,.,.,.,.,.
